Inconclusive results are not listed. Entries that show only a call come without a potency. Activity calls are given as the source filed them. Calls follow the shape of the dose curve; as a rule, active = well fitted cell-killing curve with a large enough effect in the repeat runs; inconclusive = weak or mixed curves, or effect the other way; inactive = no such curve, though single readings can be large or run the other way.
Experiment: Caspase-3/7 induction in CHO-K1 cells by small molecules, qHTS cell viability counter screen (AID 1346979); also: nearly all actives have a fitted effect of over 35% in size
Conditions: CellTiter-Fluor fluorescence, 17 h; series mostly up to 92.4 µM
Summary of the method: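 To flag cytotoxic compounds, treated CHO-K1 wild-type cells were given CellTiter-Fluor at 16hr and read fluorescently after 1hr at 37C; the caspase-3/7 luminescence was measured in these same wells.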
Potency is read from the fitted curve at half-maximal effect.

Compound	Potency
CC(C)COCC(CN(Cc1ccccc1)c1ccccc1)N1CCCC1 (stereo not given)	29.8 µM (active)
Oc1ccc(Cl)c2cccnc12	6.68 µM (active)
CC(C)c1nc(CN(C)C(=O)N[C@H](C(=O)N[C@@H](Cc2ccccc2)C[C@H](O)[C@H](Cc2ccccc2)NC(=O)OCc2cncs2)C(C)C)cs1	23.7 µM (active)
C[C@H]1c2cccc(O)c2C(O)=C2C(=O)[C@]3(O)C(O)=C(C(N)=O)C(=O)[C@@H](N(C)C)[C@@H]3[C@@H](O)[C@@H]21	inactive
C=C(C)CCCC(C)CCO (stereo not given)	inactive
O=C=Nc1ccc(Cl)c(Cl)c1	inactive
CC(=O)NC1(c2cccc(F)c2)CCN(CC[C@@]2(c3ccc(Cl)c(Cl)c3)CN(c3ccccc3)C(=O)CO2)CC1	34.5 µM (active)
CC(=O)Nc1ccc(C)cc1C	inactive
CC(CCC(=O)O)C(=O)O (stereo not given)	inactive
Cc1cccc(O)c1N	61.8 µM (active)
CCOC(=O)[C@H](CCc1ccccc1)N[C@@H](C)C(=O)N(CC(=O)O)C1Cc2ccccc2C1	inactive
CC1=C(CC=O)C(C)(C)CCC1	inactive
N#CCc1ccc(Cl)cc1Cl	inactive
CC(C)C=O	inactive
C=C(C)[C@@H]1CCC2=CCC[C@@H](C)[C@]2(C)C1	inactive
C=CCc1ccccc1OCC(O)CNC(C)C (stereo not given)	inactive
OC(CCN1CCCC1)(c1ccccc1)C1CCCCC1 (stereo not given)	inactive
CCOC(=O)c1ccc(I)cc1	inactive
CC(C)=CCC/C(C)=C/CC/C(C)=C/CCC(=O)OC/C=C(\C)CCC=C(C)C	inactive
O=C(OC(=O)c1ccccc1)c1ccccc1	inactive
